Experimental data published in PubChem BioAssay (NCI).
This is part of a sample that, as a whole, favours compounds with a hit. Of some 79,000 tested, about 15% had one in any assay. Unmarked numbers belong to inactive results. Activity calls are given as the source filed them. Cut-off read from the data, not from the text of the source: active = growth inhibition above about 70%; inactive = the rest.

How the values were obtained:
[1] = NCI Yeast Anticancer Drug Screen. Data for the rad50 strain (AID 155);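 note: 0% = growth of vehicle-only cultures of the same strain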; conditions: S. cerevisiae rad50 strain growth inhibition, active compounds read high
Method in brief: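 Genetically altered yeast (DNA repair pathway); compound treatment; growth inhibition vs vehicle ctrl.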

[2] = NCI Yeast Anticancer Drug Screen. Data for the mec2-1 strain (AID 157); conditions: S. cerevisiae mec2-1 strain, active compounds read high
Method in brief: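 Using mec2-1 yeast: add compound, measure growth, express inhibition versus vehicle-treated cultures.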

[3] = NCI Yeast Anticancer Drug Screen. Data for the sgs1 mgt1 strain (AID 161);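 note: 0% = growth of cultures given vehicle only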; conditions: S. cerevisiae sgs1 mgt1 strain, active compounds read high
Method in brief: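 This yeast growth screen uses a strain with defined DNA-repair lesions; compound-treated growth is compared with vehicle-treated growth.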

[4] = NCI Yeast Anticancer Drug Screen. Data for the cln2 rad14 strain (AID 165);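 note: 0% = growth equal to vehicle treated cultures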; conditions: S. cerevisiae cln2 rad14 strain, active compounds read high
Method in brief: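 Yeast strain cln2 rad14, bearing defects in cell cycle control and DNA repair, serves as the test system; values reflect growth inhibition compared with vehicle.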

[5] = NCI Yeast Anticancer Drug Screen. Data for the bub3 strain (AID 167); conditions: S. cerevisiae bub3 mutant strain, active compounds read high
Method in brief: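 Yeast carrying a defined mutation is treated with each compound, and growth is compared with that of vehicle-exposed cells to give inhibition.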

[6] = NCI Yeast Anticancer Drug Screen. Data for the mlh1 rad18 strain (AID 175); conditions: S. cerevisiae mlh1 rad18 strain growth inhibition, active compounds read high
Method in brief: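 Steps: expose repair-defective yeast to compound; measure growth; express inhibition against vehicle-treated controls.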

[7] = at 5.0 µM (retest, dose inferred, filed as 0.5)
[8] = at 50.0 µM (retest, dose inferred, filed as 5.0)

SMILES | growth inhibition [1, 7] | growth inhibition [1, 8] | growth inhibition ([1]; at 50.0 µM) | growth inhibition [2, 7] | growth inhibition [2, 8] | growth inhibition ([2]; at 50.0 µM) | growth inhibition [3, 7] | growth inhibition [3, 8] | growth inhibition ([3]; at 50.0 µM) | growth inhibition [4, 7] | growth inhibition [4, 8] | growth inhibition ([4]; at 50.0 µM) | growth inhibition [5, 7] | growth inhibition [5, 8] | growth inhibition ([5]; at 50.0 µM) | growth inhibition [6, 7] | growth inhibition [6, 8] | growth inhibition ([6]; at 50.0 µM)
CCCCCCCCCCCCSCCCN | -6% | 99% (active) | 99.2% (active) | -3% | 99% (active) | 99.5% (active) | -1% | 99% (active) | 99.2% (active) | -9% | 99% (active) | 99.5% (active) | -5% | 99% (active) | 99.5% (active) | -9% | 99% (active) | 99.5% (active)
CCNCC(O)COc1ccc2c(c1)[n+]([O-])nc(N)[n+]2[O-] (stereo not given) | 39% | 75% (active) | 61.1% | 31% | 88% (active) | 70% (active) | 42% | 60% | 62.8% | 42% | 41% | 40.9% | 47% | 84% (active) | 63% | 50% | 91% (active) | 58.8%
CC(=O)CC(=O)OCc1ccccc1 | 12% | 97% (active) | 94.5% (active) | 4% | 98% (active) | 97.2% (active) | 1% | 96% (active) | 98% (active) | 4% | 89% (active) | 87.2% (active) | 8% | 98% (active) | 96% (active) | 14% | 98% (active) | 97.7% (active)
Oc1ccc2c(c1)Cc1cc(Br)ccc1-2 | 3% | 99% (active) | 98.5% (active) | -6% | 99% (active) | 98.9% (active) | 7% | 80% (active) | 98.6% (active) | -5% | 99% (active) | 97.8% (active) | 24% | 99% (active) | 98.5% (active) | -11% | 99% (active) | 98.2% (active)
CCN1/C(=C/C(C)=C/c2sc3ccccc3[n+]2CC)Sc2ccccc21 | 98% (active) | 97% (active) | 92% (active) | 97% (active) | 100% (active) | 94% (active) | 98% (active) | 100% (active) | 94% (active) | 97% (active) | 99% (active) | 93.7% (active) | 98% (active) | 99% (active) | 92.8% (active) | 98% (active) | 99% (active) | 92% (active)
O=C(COc1ccc(Br)cc1Br)N1N=C(c2ccc([N+](=O)[O-])o2)CC1(O)c1ccccc1 (stereo not given) | 23% | 23% | 19.4% | 6% | 6% | 71.2% (active) | 12% | 12% | 70.7% (active) | 0% | 0% | 76.2% (active) | 7% | 7% | 59.6% | 22% | 22% | 58.8%
COc1cc2c(c(O)c1OC)-c1c(cc(OC)c(OC)c1OC)CC(C)C(C)C2 (stereo not given) | -23% | 27% | 66.9% | -23% | 11% | 46.7% | -15% | 63% | 74.7% (active) | -10% | 61% | 51.5% | 9% | 53% | 60% | 6% | 59% | 18.7%
COc1cc(C2c3cc4c(cc3OC(NNc3ccccc3)C2C)OCO4)cc(OC)c1O (stereo not given) | -5% | 97% (active) | 98.2% (active) | -15% | 98% (active) | 98.7% (active) | -13% | 99% (active) | 98.4% (active) | -5% | 96% (active) | 98.6% (active) | -7% | 97% (active) | 98.7% (active) | -11% | 97% (active) | 98.3% (active)
C(=NCCc1ccccc1)c1ccccc1B1OB(c2ccccc2C=NCCc2ccccc2)OB(c2ccccc2C=NCCc2ccccc2)O1 | 94% (active) | 99% (active) | 99.6% (active) | 93% (active) | 100% (active) | 99.8% (active) | 90% (active) | 99% (active) | 99.7% (active) | 77% (active) | 98% (active) | 99.3% (active) | 79% (active) | 99% (active) | 99.7% (active) | 92% (active) | 99% (active) | 99.5% (active)
CC(=O)c1nc2ccccc2n1C(C)C(=O)c1ccccc1 (stereo not given) | 39% | 37% | 16.9% | 23% | 34% | 21.6% | 18% | 74% (active) | 68.4% | 33% | 24% | 6.15% | -7% | 35% | 37.5% | 18% | 30% | -1.7%
